Source: PubChem BioAssay AID624260 (Broad Institute, 2012)
About 30 (0.07%) of roughly 44,000 compounds were called active. Another 1% or so got no clear call; they are omitted. The sample as a whole holds a higher share of actives than the screen did. Values without a mark were called inactive. No stated cut-off is given here; in the data, active means inhibition above about 54% (passing the limit was not always enough); inconclusive means no clear call, values can overlap the other calls.

Each compound was assayed against Histone-lysine N-methyltransferase NSD2 (Homo sapiens) (UniProt O96028) (assay: inhibitors of human NSD2, primary screen, biochemical, plate reader, single point (AID 624260;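 further: inhibitors reduce the monomethyl H3K36 fluorescence signal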)). Conditions: NSD2-SET H3K36me1 DELFIA fluorescence, at 12.5 µM, hits give high values.
Sequence of Histone-lysine N-methyltransferase NSD2 (Homo sapiens) (O96028 whole entry, looked up): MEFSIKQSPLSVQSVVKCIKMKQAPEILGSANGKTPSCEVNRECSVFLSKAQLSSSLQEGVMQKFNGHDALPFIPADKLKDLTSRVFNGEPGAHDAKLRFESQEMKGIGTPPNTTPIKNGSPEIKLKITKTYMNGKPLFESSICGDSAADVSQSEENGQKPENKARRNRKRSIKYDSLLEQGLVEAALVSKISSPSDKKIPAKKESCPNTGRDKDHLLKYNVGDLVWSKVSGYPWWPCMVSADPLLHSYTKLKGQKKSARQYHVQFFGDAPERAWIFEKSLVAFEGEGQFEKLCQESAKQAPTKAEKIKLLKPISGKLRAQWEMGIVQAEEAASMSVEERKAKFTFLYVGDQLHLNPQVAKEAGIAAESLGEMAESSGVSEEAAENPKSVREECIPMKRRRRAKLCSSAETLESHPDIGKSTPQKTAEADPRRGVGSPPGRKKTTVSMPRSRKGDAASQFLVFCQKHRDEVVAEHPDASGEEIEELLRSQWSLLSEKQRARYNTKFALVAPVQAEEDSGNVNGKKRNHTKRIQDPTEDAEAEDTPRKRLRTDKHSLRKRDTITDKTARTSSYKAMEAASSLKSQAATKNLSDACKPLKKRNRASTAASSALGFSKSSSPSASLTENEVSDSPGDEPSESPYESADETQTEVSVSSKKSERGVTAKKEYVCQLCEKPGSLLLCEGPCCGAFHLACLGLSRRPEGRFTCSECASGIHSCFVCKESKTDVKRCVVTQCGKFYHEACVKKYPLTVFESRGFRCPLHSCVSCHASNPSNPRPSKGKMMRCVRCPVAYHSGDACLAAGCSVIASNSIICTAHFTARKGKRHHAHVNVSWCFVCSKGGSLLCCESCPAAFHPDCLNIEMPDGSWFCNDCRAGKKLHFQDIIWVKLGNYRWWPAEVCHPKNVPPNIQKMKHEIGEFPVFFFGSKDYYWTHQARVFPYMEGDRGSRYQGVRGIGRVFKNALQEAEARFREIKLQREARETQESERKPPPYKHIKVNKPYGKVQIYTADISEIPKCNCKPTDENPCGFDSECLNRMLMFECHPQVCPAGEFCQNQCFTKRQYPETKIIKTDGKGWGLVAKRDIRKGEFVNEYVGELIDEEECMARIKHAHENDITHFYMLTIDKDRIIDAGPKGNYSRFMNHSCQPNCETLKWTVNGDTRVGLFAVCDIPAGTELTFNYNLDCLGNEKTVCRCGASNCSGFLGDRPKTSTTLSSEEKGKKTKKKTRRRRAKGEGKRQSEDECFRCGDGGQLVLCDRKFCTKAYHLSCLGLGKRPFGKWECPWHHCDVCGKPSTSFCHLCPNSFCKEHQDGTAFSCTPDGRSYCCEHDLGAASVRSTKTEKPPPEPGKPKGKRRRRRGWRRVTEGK

How did the inhibition turn out when `O=C(C[C@@H]1C[C@H]2c3cc(NS(=O)(=O)c4ccc(F)cc4)ccc3O[C@H]2[C@H](CO)O1)NCCc1ccccc1` was run?
The inhibition was 4.07%.

How did the inhibition turn out when `CNC[C@H]1Oc2cc(-c3ccc(C(=O)N(C)C)cc3)ccc2S(=O)(=O)N([C@@H](C)CO)C[C@@H]1C` was run?
The inhibition was 2.38%.

With `COCC(=O)N(C)C[C@H]1Oc2ncc(-c3ccc(C)cc3)cc2C(=O)N([C@@H](C)CO)C[C@@H]1C` as the compound, how does the inhibition read?
The inhibition was 25.2%.

With `CC(C)CC#Cc1cnc2c(c1)C(=O)N([C@@H](C)CO)C[C@@H](C)[C@@H](CN(C)C(=O)c1cccnc1)O2` as the compound, how does the inhibition read?
Its inhibition is -0.174%.

With `Cc1ccccc1-c1ccc2c(c1)O[C@@H](CN(C)Cc1ccc(C(=O)O)cc1)[C@H](C)CN([C@H](C)CO)S2(=O)=O` as the compound, how does the inhibition read?
Its inhibition is -1.98%.

For `COc1cccc(S(=O)(=O)N[C@H]2CC[C@H](CC(=O)NC3CCC3)O[C@H]2CO)c1`, which inhibition is on record?
The inhibition was 8.91%.

For `C[C@@H]1CCCCO[C@H](CN(C)S(=O)(=O)c2ccc(Cl)cc2)[C@H](C)CN([C@H](C)CO)C(=O)c2cc(NC(=O)NC3CCCCC3)ccc2O1`, which inhibition is on record?
Its inhibition is 5.74%.

Which inhibition does the source give for `COc1ccc(NC(=O)N(C)C[C@@H]2Oc3ccc(NC(=O)Cc4cn(C)c5ccccc45)cc3CC(=O)N([C@@H](C)CO)C[C@H]2C)cc1` here?
Its inhibition is -6.14%.

For `Cc1noc(C)c1NC(=O)Nc1ccc2c(c1)CC(=O)N([C@@H](C)CO)C[C@@H](C)[C@H](CN(C)Cc1ccc(Oc3ccccc3)cc1)O2`, which inhibition is on record?
The inhibition was -7.73%.

`COC(=O)C[C@H]1C=C[C@H](NC(=O)Nc2ccc(C(F)(F)F)cc2)[C@@H](CO)O1` was tested. Which inhibition did it give?
Its inhibition is -4.85%.

`CC(C)NC(=O)N(C)C[C@H]1Oc2cc(C#Cc3ccccn3)ccc2S(=O)(=O)N([C@H](C)CO)C[C@@H]1C` was tested. Which inhibition did it give?
Its inhibition is 4.46%.

For `C[C@H](O)C#Cc1cnc2c(c1)C(=O)N([C@@H](C)CO)C[C@H](C)[C@@H](CN(C)C(=O)c1ccncc1)O2`, which inhibition is on record?
The inhibition was 0.0295%.

With `C/C=C/c1ccc2c(c1)O[C@@H](CN(C)C(=O)C1CCOCC1)[C@H](C)CN([C@H](C)CO)S2(=O)=O` as the compound, how does the inhibition read?
The inhibition was 12.8%.

Which inhibition does the source give for `COc1ccccc1NC(=O)N[C@H]1CC[C@@H](CC(=O)NCc2ccc(Cl)c(Cl)c2)O[C@H]1CO` here?
Its inhibition is -9.36%.

How did the inhibition turn out when `C[C@H]1CN([C@@H](C)CO)S(=O)(=O)c2ccc(Br)cc2O[C@H]1CN(C)C(=O)c1cnccn1` was run?
Its inhibition is -5.84%.

How did the inhibition turn out when `CC(=O)N(C)C[C@H]1Oc2cc(C#CCN(C)C)ccc2S(=O)(=O)N([C@H](C)CO)C[C@H]1C` was run?
The inhibition was -0.922%.

With `CCCNC(=O)C[C@H]1C[C@@H]2c3cc(NC(=O)c4ccc5c(c4)OCO5)ccc3O[C@@H]2[C@@H](CO)O1` as the compound, how does the inhibition read?
Its inhibition is 7.66%.

`O=C(C[C@H]1C[C@@H]2c3cc(NC(=O)CC4CC4)ccc3O[C@@H]2[C@@H](CO)O1)NCc1cc(F)ccc1F` was tested. Which inhibition did it give?
Its inhibition is 9.35%.

Which inhibition does the source give for `C[C@@H]1CN([C@H](C)CO)C(=O)c2cc(NC(=O)C3CCCCC3)ccc2O[C@@H](C)CCCCO[C@H]1CN(C)S(C)(=O)=O` here?
The inhibition was -14.3%.

With `C[C@@H]1CN([C@@H](C)CO)C(=O)c2cc(-c3ccncc3)cnc2O[C@@H]1CN(C)C(=O)C1CCCCC1` as the compound, how does the inhibition read?
Its inhibition is 1.45%.

With `Cc1[nH]c(/C=C2\C(=O)Nc3ccc(S(=O)(=O)Cc4c(Cl)cccc4Cl)cc32)c(C)c1C(=O)N1CCC[C@@H]1CN1CCCC1` as the compound, how does the inhibition read?
Its inhibition is 67.1% (active).

How did the inhibition turn out when `CC(C)NC(=O)N(C)C[C@H]1Oc2ncc(-c3ccc(C(=O)N(C)C)cc3)cc2C(=O)N([C@H](C)CO)C[C@H]1C` was run?
Its inhibition is 1.31%.

`CCCN(C)C[C@H]1Oc2cc(C#CCC(C)C)ccc2S(=O)(=O)N([C@H](C)CO)C[C@H]1C` was tested. Which inhibition did it give?
Its inhibition is 0.338%.

Which inhibition does the source give for `O=C(C[C@@H]1C[C@@H]2c3cc(NC(=O)C4CCOCC4)ccc3O[C@@H]2[C@@H](CO)O1)NC1CCCCC1` here?
Its inhibition is 0.0335%.

Which inhibition does the source give for `COCC#Cc1ccc2c(c1)O[C@@H](CN(C)S(C)(=O)=O)[C@H](C)CN([C@H](C)CO)S2(=O)=O` here?
The inhibition was -5.23%.

Which inhibition does the source give for `C[C@@H]1CN([C@H](C)CO)S(=O)(=O)c2ccc(/C=C/c3ccccc3)cc2O[C@@H]1CN(C)Cc1ccccc1` here?
Its inhibition is 9.82%.

`COc1ccc(S(=O)(=O)Nc2ccc3c(c2)C(=O)N([C@@H](C)CO)C[C@H](C)[C@@H](CN(C)S(=O)(=O)c2ccc(C)cc2)OCCCC[C@@H](C)O3)cc1` was tested. Which inhibition did it give?
The inhibition was -8.56%.

For `C[C@H]1CN([C@@H](C)CO)S(=O)(=O)c2ccc(C3=CCCC3)cc2O[C@H]1CN(C)C(=O)Cc1ccncc1`, which inhibition is on record?
Its inhibition is -1.21%.

Which inhibition does the source give for `C[C@H](CO)N1C[C@H](C)[C@H](CN(C)Cc2ccncc2)Oc2cc(-c3cncnc3)ccc2S1(=O)=O` here?
Its inhibition is -4.69%.

Which inhibition does the source give for `Cc1ccc(-c2ccc3c(c2)O[C@H](CN(C)C(=O)Nc2ccccc2)[C@@H](C)CN([C@@H](C)CO)S3(=O)=O)cc1` here?
The inhibition was -6.18%.

With `COC(=O)C[C@@H]1C[C@H]2c3cc(NC(=O)CN(C)C)ccc3O[C@H]2[C@H](CO)O1` as the compound, how does the inhibition read?
The inhibition was 6.16%.

`C[C@H](CO)N1C[C@H](C)[C@@H](CN(C)Cc2ccc(Cl)c(Cl)c2)Oc2ccc(NC(=O)Cn3cnnn3)cc2CC1=O` was tested. Which inhibition did it give?
Its inhibition is -4.84%.

Which inhibition does the source give for `COc1cccc(-c2cnc3c(c2)C(=O)N([C@@H](C)CO)C[C@@H](C)[C@H](CN(C)C(=O)CN(C)C)O3)c1` here?
Its inhibition is 8.01%.

How did the inhibition turn out when `COc1ccc(NC(=O)N(C)C[C@H]2Oc3cc(C#CCN(C)C)ccc3S(=O)(=O)N([C@@H](C)CO)C[C@@H]2C)cc1` was run?
Its inhibition is 5.29%.

How did the inhibition turn out when `CCC(=O)N(C)C[C@@H]1Oc2cc(C#CCOC)ccc2S(=O)(=O)N([C@H](C)CO)C[C@H]1C` was run?
The inhibition was -17.7%.

`CCCN(C)C[C@H]1Oc2cc(C#CCC3CCCC3)ccc2S(=O)(=O)N([C@@H](C)CO)C[C@@H]1C` was tested. Which inhibition did it give?
Its inhibition is 1.41%.

Which inhibition does the source give for `COCC(=O)Nc1ccc2c(c1)[C@H]1C[C@H](CC(=O)NCc3ccccn3)O[C@H](CO)[C@H]1O2` here?
Its inhibition is 2.78%.

`C[C@@H]1CN([C@@H](C)CO)C(=O)c2cccc(N(C)C)c2O[C@@H]1CN(C)S(=O)(=O)c1ccccc1` was tested. Which inhibition did it give?
Its inhibition is 2.66%.

How did the inhibition turn out when `COc1ccc(C#Cc2cnc3c(c2)C(=O)N([C@H](C)CO)C[C@H](C)[C@H](CN(C)C(=O)CC2CC2)O3)cc1` was run?
Its inhibition is -0.614%.

How did the inhibition turn out when `C[C@@H]1CN([C@@H](C)CO)C(=O)Cc2cc(NC(=O)Nc3ccc4c(c3)OCO4)ccc2O[C@H]1CN(C)S(=O)(=O)c1ccc(F)cc1` was run?
The inhibition was 5.36%.

Which inhibition does the source give for `Cc1noc(C)c1NC(=O)N(C)C[C@@H]1OCCCC[C@H](C)Oc2ccc(NC(=O)C3CCCCC3)cc2C(=O)N([C@H](C)CO)C[C@@H]1C` here?
Its inhibition is 3.93%.

`C[C@H]1CN([C@@H](C)CO)C(=O)Cc2cc(NC(=O)Nc3cccc4ccccc34)ccc2O[C@@H]1CN(C)C` was tested. Which inhibition did it give?
The inhibition was 1.05%.

With `O=C(C[C@@H]1C[C@@H]2c3cc(NS(=O)(=O)c4ccc(F)cc4)ccc3O[C@@H]2[C@@H](CO)O1)NCc1ccncc1` as the compound, how does the inhibition read?
The inhibition was 1.12%.

With `O=C(C[C@H]1C[C@@H]2c3cc(NC(=O)c4cccnc4)ccc3O[C@@H]2[C@@H](CO)O1)NCc1ccccc1F` as the compound, how does the inhibition read?
Its inhibition is -0.738%.

How did the inhibition turn out when `CCCNC(=O)N(C)C[C@H]1Oc2ncc(-c3cccc(C#N)c3)cc2C(=O)N([C@@H](C)CO)C[C@H]1C` was run?
Its inhibition is -7.82%.

`C[C@@H]1CN([C@@H](C)CO)C(=O)Cc2cc(NS(=O)(=O)c3ccc(Cl)cc3)ccc2O[C@H]1CN(C)C(=O)Nc1cccc2ccccc12` was tested. Which inhibition did it give?
Its inhibition is -4.23%.

Which inhibition does the source give for `CCC(=O)N(C)C[C@@H]1Oc2ncc(C3=CCCC3)cc2C(=O)N([C@H](C)CO)C[C@@H]1C` here?
The inhibition was -1.76%.

`COc1cccc(S(=O)(=O)N(C)C[C@@H]2Oc3ncc(-c4cccc(C(=O)N(C)C)c4)cc3C(=O)N([C@H](C)CO)C[C@@H]2C)c1` was tested. Which inhibition did it give?
The inhibition was 5.93%.

For `CCC(=O)N(C)C[C@H]1Oc2cc(-c3ccc(C)cc3)ccc2S(=O)(=O)N([C@@H](C)CO)C[C@H]1C`, which inhibition is on record?
Its inhibition is -0.743%.

With `CCCNC(=O)C[C@H]1C[C@@H]2c3cc(NC(=O)C4CCOCC4)ccc3O[C@@H]2[C@@H](CO)O1` as the compound, how does the inhibition read?
The inhibition was 11%.

`CC(=O)N(C)C[C@H]1Oc2ncc(C#CC3(O)CCCC3)cc2C(=O)N([C@@H](C)CO)C[C@@H]1C` was tested. Which inhibition did it give?
The inhibition was 4.16%.

Which inhibition does the source give for `C[C@@H]1CN([C@@H](C)CO)C(=O)c2cc(C3=CCCC3)cnc2O[C@@H]1CN(C)C(=O)Cc1ccncc1` here?
Its inhibition is -7.1%.

Which inhibition does the source give for `C[C@@H]1CN([C@H](C)CO)S(=O)(=O)c2ccc(C#CC(C)(C)O)cc2O[C@@H]1CN(C)Cc1ccccc1` here?
Its inhibition is -5.05%.

With `C[C@@H]1CCCCO[C@@H](CN(C)C(=O)Cc2ccccc2)[C@H](C)CN([C@@H](C)CO)C(=O)c2cc(NC(=O)Nc3ccc4c(c3)OCO4)ccc2O1` as the compound, how does the inhibition read?
The inhibition was -3.09%.

How did the inhibition turn out when `COc1ccccc1CNC(=O)C[C@@H]1C[C@@H]2c3cc(NC(=O)C4CCOCC4)ccc3O[C@@H]2[C@@H](CO)O1` was run?
The inhibition was -2.77%.

Which inhibition does the source give for `C[C@H]1CN([C@@H](C)CO)C(=O)c2cc(-c3ccncc3)cnc2O[C@H]1CN(C)C(=O)c1cccc(F)c1` here?
Its inhibition is -1.28%.

`C/C=C/c1cnc2c(c1)C(=O)N([C@@H](C)CO)C[C@@H](C)[C@H](CN(C)Cc1cncnc1)O2` was tested. Which inhibition did it give?
Its inhibition is 2.06%.

With `CCCC#Cc1cnc2c(c1)C(=O)N([C@H](C)CO)C[C@H](C)[C@@H](CN(C)S(=O)(=O)c1ccccc1)O2` as the compound, how does the inhibition read?
Its inhibition is 8.48%.

How did the inhibition turn out when `C[C@@H]1CN([C@@H](C)CO)C(=O)c2cc(-c3cccc(F)c3)cnc2O[C@@H]1CN(C)Cc1ccccc1` was run?
Its inhibition is -9.63%.
